# Compound activity (PubChem)
# D3 antag – qHTS of D3 Dopamine Receptor Antagonist: qHTS | max response, negative = inhibition, % | D3R cells, DiscoveRx beta-arrestin luminescence, antagonist mode; active compounds read low | 360,000 tested, 2.5% active | D(3) dopamine receptor (Homo sapiens), P35462; in the data active = max response below about -50%; inconclusive = no clear call, values can overlap the other calls; note: % is set by controls: 0 for no effect and ±100 for the full control effect
#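 Cells expressing the human receptor were seeded at 1500 cells/well, incubated overnight at 37 degrees C in 5% CO2, then exposed to library compounds with dopamine controls for 90 minutes at 37 degrees C before luminescent detection.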
# D1 ag – Allosteric Agonists of the Human D1 Dopamine Receptor: qHTS | HEK293 T-REx D1 cells, calcium flux, agonist mode | D(1A) dopamine receptor (Homo sapiens), P21728 | AID 504660, 2011 | activation, % at 2 µM | 360,000 tested, 1% active; in the data active = activation above about 30%; note: 0% is about no effect
# Target sequence (P21728 whole entry, looked up): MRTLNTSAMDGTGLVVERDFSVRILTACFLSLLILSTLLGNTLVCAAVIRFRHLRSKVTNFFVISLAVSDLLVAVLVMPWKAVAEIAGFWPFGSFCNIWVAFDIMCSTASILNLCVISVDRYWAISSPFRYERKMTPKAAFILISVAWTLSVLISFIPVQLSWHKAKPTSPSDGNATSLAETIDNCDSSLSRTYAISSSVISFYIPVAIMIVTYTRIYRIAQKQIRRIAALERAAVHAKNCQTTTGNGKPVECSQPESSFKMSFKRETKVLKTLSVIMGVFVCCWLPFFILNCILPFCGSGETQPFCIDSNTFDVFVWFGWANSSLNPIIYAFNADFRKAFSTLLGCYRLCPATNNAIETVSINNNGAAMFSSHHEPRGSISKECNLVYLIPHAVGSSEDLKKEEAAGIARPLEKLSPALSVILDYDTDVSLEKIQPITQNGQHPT
#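 Tetracycline-induced HEK293 TREx D1 cells, force-coupled to calcium signalling, were dye-loaded with a no-wash calcium kit. Compound was pin-added after a 10 s baseline. Fluorescence was read kinetically at 1 cycle/s for 180 s, with calcium rises flagged as agonism.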
# D1 antagonist – Antagonist of Human D 1 Dopamine Receptor: qHTS; D(1A) dopamine receptor (Homo sapiens), P21728; HEK293 TREx D1 cells, calcium flux, dopamine EC80; active compounds read low; activity change, negative = inhibition, % at 10 µM; 360,000 tested, 3.2% active; AID 504652, 2011; in the data active = activity change below about -30%; note: % is set by controls: 0 for no effect and ±100 for the full control effect
#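 Compound effects on dopamine-evoked calcium signalling were measured in tetracycline-induced HEK293 Trex D1 cells. Dopamine at EC80 followed a 180 s compound pre-read, and fluorescence was tracked kinetically for 180 s more.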
# D1 PAM – Potentiators of Human D1 Dopamine Receptor: qHTS | HEK293 TREx D1 cells, calcium flux, dopamine EC20 potentiation | potentiation, % at 10 µM | 360,000 tested, 0.036% active; in the data active = potentiation above about 30%; note: 0% is about no effect
# DRD3 agonist – qHTS of D3 Dopamine Receptor Agonist: qHTS; D(3) dopamine receptor (Homo sapiens), P35462; AID 652048, 2013; 410,000 tested, 0.58% active; max activation, %; D3R DiscoveRx beta-arrestin cells, luminescence, 90 min; in the data active = max activation above about 30%; note: 0% is about no effect
#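 Agonist-mode cell screen: cells plated at 1500/well and incubated overnight at 37 °C, then exposed to library compounds for 90 min at 37 °C. Detection reagent was added for 30–60 min at room temperature, and luminescence was read.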
# * = called active by the depositor; ? = inconclusive; / = no result given; ! = not confirmed by another sample. In the library only some 6% were active in any assay of this set; here they are far more common.
SMILES,D3 antag,D1 ag,D1 antagonist,D1 PAM,DRD3 agonist
Clc1ccccc1OCCCn1ccnc1,-0.6,4.1,-1.6,-2.4,-6.8
CCOc1ccc2nc(N3CCCC(C(=O)Nc4ccc(Br)c(C)c4)C3)sc2c1 (configuration not stated),/,-0.4,-15.5,-3.0,2.6
COc1ccc(NC(=S)NC(NC(=O)/C=C/c2ccccc2)C(Cl)(Cl)Cl)cc1 (configuration not stated),-68.9*,3.2,-9.7,-1.4,-7.2
CC(C)c1nn2c(=O)cc(COC(=O)c3ccccc3NC(=O)c3cccs3)nc2s1,/,-1.5,0.2,-0.1,11.8
COc1ccccc1CNS(=O)(=O)c1ccc2c(c1)NC(=O)CC(=O)N2,/,1.6,-32.6*,-3.2,4.9
COc1ccccc1NCc1ccc([N+](=O)[O-])s1,-26.8,-0.1,2.7,3.5,-7.1
Cc1ccc(CN2C(=O)C(CC(C)C)Nc3ncnc(N4CCCCC4)c32)cc1 (configuration not stated),16.5,/,/,/,9.8
CCc1ccc(NC(=O)C2CCN(c3cc(C)nc4c(-c5ccc(Cl)cc5)c(C)nn34)CC2)cc1,/,-0.3,7.0,-2.7,5.6
O=C(N/N=C/c1ccc(Cl)cc1Cl)c1ccncc1,9.3,2.3,2.0,-1.8,2.9
CC(=O)c1sc(-c2ccc(F)cc2)cc1NS(=O)(=O)c1ccccc1,6.2,2.6,-41.5*,-4.5,-3.5
COc1ccccc1-c1ccc(/C=C2\C=CC(=O)O2)o1,-7.7,291.5*,-5.0,5.2,-6.5
CCOC(=O)N1CCN(C(=O)CN(c2cc(C)ccc2OC)S(=O)(=O)c2ccc(C)cc2)CC1,/,3.4,-38.1*,-1.9,-6.2
COc1cccc(OC)c1C(=O)Nc1ccc2c(c1)Cc1ccccc1-2,-17.9,6.7,-10.5,-4.3,-6.3
CC(C)Oc1ccc(CNC(=O)c2ccc(Cn3c(=O)c4cccn4c4cccnc43)cc2)cc1,/,6.8,-6.5,-6.0,3.8
CC1CCCN(S(=O)(=O)c2ccc3c(c2)CCN3C(=O)CCC(=O)O)C1 (configuration not stated),/,2.0,-6.0,2.5,14.5
Cc1c(-n2cc(C(=O)c3ccccc3O)cc(C#N)c2=O)c(=O)n(-c2ccccc2)n1C,15.9,35.6*,-6.5,-11.8,2.0
COc1ccc(/C=C/C(=O)O)cc1S(=O)(=O)NCc1ccco1,0.9,3.4,1.6,-3.3,-6.8
Cc1ccc2c(CC(=O)OC(C)C(=O)NCc3ccc4c(c3)OCO4)coc2c1 (configuration not stated),45.7,9.1,-32.3*,-3.4,-0.7
CC(Cl)OC(=O)Nc1cccc2cccnc12 (configuration not stated),/,0.2,0.3,4.9,/
O=C(COc1ccc2c3c(c(=O)oc2c1)CCC3)N[C@@H](Cc1ccccc1)C(=O)O,11.6,1.2,9.8,6.9,33.2*
CCCOc1ccc(C(=O)Nc2ccc(NC(=O)c3ccccc3)c(Br)c2)cc1,/,1.7,-12.1,-2.8,-3.7
CCN(CC)S(=O)(=O)c1ccc(NC2CCCc3ccccc32)nc1 (configuration not stated),-3.8,4.9,-31.3*,-6.7,5.1
CCOC(=O)c1ccc(-c2ccc(/C=C(\C#N)C(=O)Nc3cccc(C)c3)o2)cc1,/,1.2,2.0,2.0,-6.7
CN1CCC(N(CCc2ccccc2)C(=O)CCC(=O)O)CC1,7.3,3.1,-31.5*,5.5,-0.2
COc1cc(-c2nnc(-c3ccc(S(=O)(=O)c4ccccc4)cc3)o2)cc(OC)c1OC,0.0,0.7,-31.1*,0.5,1.9
SMILES,D3 antag,D1 ag,D1 antagonist,D1 PAM,DRD3 agonist
CCCCCC[N+](C)(C)CC/C=C1/c2ccccc2Sc2ccc(Cl)cc21,-105.4*,0.1,-38.3*,-3.2,-9.6
COc1ccc(NC(=O)Cn2c(=O)n(Cc3ccco3)c(=O)c3oc4ccccc4c32)cc1Cl,/,0.2,7.2,-3.5,-23.4
CN1CCc2c(c3ccccc3n2Cc2ccccc2)C1,-91.3*!,16.6,-16.6,-9.1,-93.7
Cc1ccc(CONC(=O)c2cccc([N+](=O)[O-])c2)cc1,-5.3,0.2,-3.6,-10.2,4.1
CCN1CCN(c2ccc(S(=O)(=O)N3CCCCC3)cc2NC(=O)COc2ccc(Cl)cc2)CC1,-29.7,0.3,-43.0*,-5.3,-21.3
O=C(CN1c2ccc(Br)cc2-c2ccccc2S1(=O)=O)N1CCCCC1,/,3.6,5.8,0.6,0.6
Cc1nc(C(F)(F)F)ccc1C(=O)N1CCC1(C)C(=O)NCc1cccs1 (configuration not stated),-90.7*,/,/,/,-2.6
CCOc1ccccc1NC(=O)c1c(NC(=O)Cc2ccc(OC)cc2)sc2c1CCC2,/,0.9,6.1,4.9,10.8
CN1CCC/C1=C/C=C1\SC(=S)NC1=O,-64.3*,80.9*,9.9,-0.9,-11.9
CCOC(=O)c1c(NC(C)=O)c2c3c(sc2n1Cc1nc(-c2ccccc2Cl)oc1C)CCCC3,/,1.8,-5.5,-2.2,2.1
COc1ccc(Br)cc1S(=O)(=O)N1CCN(S(=O)(=O)c2ccc3c(c2)OCCO3)CC1,/,1.8,6.3,1.6,/
CCN(CC)c1ccc(NC(=O)Cn2c3ncccc3c(=O)n2-c2ccccc2)c(C)c1,/,0.6,1.3,-2.9,1.4
O=C(CCCC(=O)Nc1cccnc1)Nc1cccnc1,25.1,2.9,8.5,-2.9,6.1
NC(=S)Nc1ncc(C(F)(F)F)cc1Cl,-16.7,-0.1,7.2,2.9,-1.3
O=C(COC(=O)C1(c2ccc(F)cc2)CCCC1)NCc1ccc2c(c1)OCO2,-10.8,10.1,-31.6*,-10.0,-2.1
CCC(=O)N1CCc2cc(Br)cc(S(=O)(=O)CCC(=O)NCc3ccc(F)cc3)c21,/,2.4,-17.0,1.1,9.0
CC(NCCC(c1ccccc1)c1ccccc1)c1ccccc1 (configuration not stated),8.3,60.1*,16.8,6.8,-6.4
O=C(O)c1ccc(N/N=C/C=C/c2ccc([N+](=O)[O-])o2)cc1,-53.4*,56.3*,-5.1,1.4,-11.7
CCOC(=O)c1c(C)[nH]c(C)c1S(=O)(=O)N1CCC(C(=O)NCc2ccc(F)cc2)CC1,/,2.4,0.1,-1.0,6.9
CCOC(=O)C1=C(C)NC2=C(C(=O)c3ccccc32)C1c1ccc([N+](=O)[O-])o1 (configuration not stated),-4.2,0.7,-72.6*,-9.8,1.5
CC(=O)c1csc(-c2ccccc2)n1,-20.2,-1.0,-54.6*,-9.4,-6.4
COc1ccccc1/C=C(\C#N)c1nc(-c2cc3ccccc3oc2=O)cs1,/,7.9,-0.1,-0.9,0.8
O=C(NCc1ccco1)c1sc(=S)n2c1[nH]c(=O)c1ccccc12,18.7,48.8*,-28.4,-8.3,3.4
Cc1cc(C)cc(OCCn2c(C3CC(=O)N(c4ccccc4Cl)C3)nc3ccccc32)c1 (configuration not stated),/,7.4,12.5,-1.3,-13.3
